The values below come from PubChem BioAssay (NCATS).

The structures appear in SMILES notation. Several values for one entry are separate records, joined by “and”; a condition that tells them apart may be missing. Equal values may be shown once. Inconclusive results are not listed. Activity calls are given as the source filed them. Unless noted, the call rests on the fitted dose curve; in most records, active means well fitted curve in either direction with a large enough effect (not every such curve was filed as active); inconclusive means small, poorly fitted or top-dose-only effect, or another doubt; inactive means flat fitted curve, though single readings scatter.

Test [1] in a line: AP1 Signaling Pathway (AID 357).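 Further: ME-180 reporter cells stimulated with EGF at its EC50 level; on the % scale 0 is the no-effect control and ±100 the full control effect.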 The note with it: ME-180 AP-1-bla reporter, EGF-induced, beta-lactamase ratio, 5 h. The procedure, abridged:
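In this screen, ME-180 cells in Opti-MEM with 0.5% dialyzed FBS received EC50 EGF and compound titrations for 5 h. AP-1 reporter beta-lactamase was detected via CCF4 ratio, giving AC50 for positive and negative modulators.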

In test [2] the target is Cytochrome P450 1A2 (Homo sapiens) (UniProt P05177). The test is described as follows: p450-cyp1a2 (AID 410; calls by dose curve; further: potency means the concentration at half of the fitted maximal effect). The gist of the method: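 Human CYP1A2 (20nM) demethylated Luciferin-ME at its Km (100uM) in 100mM KPO4. After 10 min compound preincubation, NADPH regeneration ran the reaction 60 min at room temperature. Luciferin was read by luminescence, normalized to 57 uM furafylline.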
Cytochrome P450 1A2 (Homo sapiens), sequence (P05177 whole entry, looked up): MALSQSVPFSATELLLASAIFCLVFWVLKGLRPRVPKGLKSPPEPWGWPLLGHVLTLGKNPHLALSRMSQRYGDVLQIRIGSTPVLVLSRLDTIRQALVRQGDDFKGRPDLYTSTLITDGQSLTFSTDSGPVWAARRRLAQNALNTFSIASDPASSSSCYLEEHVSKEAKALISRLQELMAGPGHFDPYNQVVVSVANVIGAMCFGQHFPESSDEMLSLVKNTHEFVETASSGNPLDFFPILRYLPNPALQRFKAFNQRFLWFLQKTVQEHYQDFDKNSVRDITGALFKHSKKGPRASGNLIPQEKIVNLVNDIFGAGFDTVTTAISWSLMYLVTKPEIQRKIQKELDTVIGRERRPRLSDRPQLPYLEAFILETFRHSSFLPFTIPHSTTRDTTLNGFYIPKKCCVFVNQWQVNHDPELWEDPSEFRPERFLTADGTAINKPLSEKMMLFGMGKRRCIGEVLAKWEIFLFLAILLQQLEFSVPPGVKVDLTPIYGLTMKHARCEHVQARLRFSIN

Test [3] in a line: NFAT Signaling Pathway (AID 444).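 Further: carbachol stimulus at about its EC50 of 1 µM final; on the % scale 0 is the no-effect control and ±100 the full control effect.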 The note with it: Jurkat NFAT-bla M1, carbachol, beta-lactamase ratio, 5 h. The procedure, abridged:
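Jurkat cells with NFAT-driven β-lactamase reporter and co-expressed M1 receptor, stimulated with carbachol (final 1 uM, ~EC50), compound titration, 5 h at 37 °C. CCF4 loaded 1 h at RT; 460/530 nm ratio gave %activity and AC50.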

Test [4] is described as follows: Stat Signaling Pathway (AID 446).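 Further: ME-180 cervical cancer cells given 40 pM IL-6 alongside compound; SIE-controlled beta-lactamase reporter measured as 460/530 nm FRET emission ratio; on the % scale 0 is the no-effect control and ±100 the full control effect.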 Conditions: ME-180 SIE beta-lactamase reporter, IL-6 stimulated, 5 h. The gist of the method:
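Reporter line: ME-180 cervical carcinoma, SIE-beta-lactamase. Treatment: compound with 40 pM IL-6, 5 hrs, 37 C, in low-serum OPTI-MEM with 10 mM HEPES pH 7.3. Detection: 460/530 nm fluorescence.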

In test [5] the target is Glucocorticoid receptor (Homo sapiens) (UniProt P04150). In words: GR-GFP Redistribution (AID 450;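 active means compounds whose dose series gives a full or clear partial fitted curve of increased nuclear translocation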; further: potency means the concentration at half of the fitted maximal effect). Conditions: U2OS GR-GFP nuclear translocation, laser cytometry, 2 h.
Glucocorticoid receptor (Homo sapiens), sequence (P04150 whole entry, looked up, the tested form may be a part): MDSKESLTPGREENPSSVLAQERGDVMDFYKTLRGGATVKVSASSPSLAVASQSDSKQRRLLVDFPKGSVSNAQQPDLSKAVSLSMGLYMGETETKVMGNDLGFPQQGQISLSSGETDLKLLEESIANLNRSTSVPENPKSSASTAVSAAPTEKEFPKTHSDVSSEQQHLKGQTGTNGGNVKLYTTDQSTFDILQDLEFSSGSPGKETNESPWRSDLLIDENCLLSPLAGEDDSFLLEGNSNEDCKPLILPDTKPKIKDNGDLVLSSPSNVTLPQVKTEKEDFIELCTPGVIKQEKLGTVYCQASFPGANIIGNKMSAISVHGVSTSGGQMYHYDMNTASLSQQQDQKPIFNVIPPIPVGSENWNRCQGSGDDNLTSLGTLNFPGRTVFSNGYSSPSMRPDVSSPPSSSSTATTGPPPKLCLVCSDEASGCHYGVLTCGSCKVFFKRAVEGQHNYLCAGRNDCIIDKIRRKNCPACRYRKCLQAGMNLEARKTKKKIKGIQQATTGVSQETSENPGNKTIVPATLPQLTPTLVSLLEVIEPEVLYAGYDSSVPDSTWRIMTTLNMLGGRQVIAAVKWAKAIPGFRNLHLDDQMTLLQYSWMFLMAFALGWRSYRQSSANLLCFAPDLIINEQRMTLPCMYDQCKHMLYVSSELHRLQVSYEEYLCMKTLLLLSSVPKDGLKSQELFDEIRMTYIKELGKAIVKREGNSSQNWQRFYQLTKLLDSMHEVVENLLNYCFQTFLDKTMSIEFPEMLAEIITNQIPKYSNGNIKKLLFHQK
Test [6] has the same target. The test is described as follows: GR-EFC Redistribution (AID 451; calls by dose curve; further: potency means the concentration at half of the fitted maximal effect). The note with it: CHO-K1 GR-EFC translocation, beta-gal luminescence, 2 h. The procedure, abridged: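 CHO-K1 cells expressing nuclear EA and GR-ED fragments of b-gal; compounds titrated up to 46 uM final, 2 h at 37 C. GR nuclear translocation read as complemented b-gal luminescence after 1 h RT detection.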

In test [7] the target is Mitogen-activated protein kinase 10 (Mus musculus) (UniProt Q61831). The test is described as follows: JNK3 AlphaScreen Assay (AID 530).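 Further: kinase came from lysate of stimulated human HepG2 cells; signal reports phosphorylation of biotinylated GST-cJun 1-79 at Ser73 with 10 µM ATP; on the % scale 0 is the no-effect control and ±100 the full control effect.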 The gist of the method:
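qHTS format: compounds tested as titrations against IL-1beta/TNF-alpha-activated HepG2 lysate JNK3 with biotin-GST-cJun substrate and 10 uM ATP at room temperature. Loss of anti-phospho-cJun AlphaScreen signal indicates inhibition.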
For orientation: Alpha assays give light when donor and acceptor beads are brought close together.

Test [8] has as its target Pyruvate kinase (Leishmania mexicana) (UniProt Q27686). The test is described as follows: qHTS Validation Assay for Inhibitors of Leishmania Mexicana Pyruvate Kinase (AID 945; active means well fitted curve in the direction sought with a large enough effect; an effect the other way counts as inactive or inconclusive;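 further: 0% = DMSO only neutral control wells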). The gist of the method: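 Purified LmPYK (E451W mutant, 0.2 nM) was incubated 1 h at room temperature with 0.5 mM PEP and 0.1 mM ADP in 50 mM imidazole pH 7.2, 50 mM KCl, 7 mM MgCl2; ATP formed was read by PKLight luminescence, normalized to DMSO wells.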
Background: Quantitative high-throughput screening tests each substance at several concentrations.

Test [9] addresses Alpha-galactosidase A (Homo sapiens) (UniProt P06280). The test is described as follows: Counterscreen for Glucocerebrosidase Inhibitors: qHTS Assay for Human alpha-Galactosidase at pH 4.5 (AID 992; active means well fitted curve in the direction sought with a large enough effect; an effect the other way counts as inactive or inconclusive; further: 0% is about no effect). The gist of the method:
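Quantitative HTS: compounds tested from 0.7 nM up to 77 uM against 2 nM enzyme with 80 uM 4-MU alpha-D-galactopyranoside. The 20 min room-temperature reaction is stopped with 1M NaOH/1M glycine, pH 10.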
Background: A counterscreen serves to expose hits that act by an unwanted route or on another target.

The target of test [10] is alpha-glucosidase (Oryza sativa, rice) (UniProt Q653V4). In words: Counterscreen for Glucocerebrosidase Inhibitors: qHTS Assay for Rice alpha-Glucosidase at pH 5.0 (AID 997; active means well fitted curve in the direction sought with a large enough effect; an effect the other way counts as inactive or inconclusive;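 further: 0% = full activity with enzyme and -100% = basal without enzyme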). The procedure, abridged:
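Rice alpha-glucosidase (4 nM final) with 400 uM 4-methylumbelliferyl-alpha-D-glucopyranoside in citrate buffer pH 5.0, 20 min at room temperature, stopped at pH 10; fluorescence 365/440 nm, compounds 0.7 nM–77 uM, AC50 from Hill fits.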

Test [11] is described as follows: qHTS Assay for Lipid Storage Modulators (AID 1519; calls by dose curve). Conditions: Drosophila S3 cells, BODIPY lipid droplet/cell ratio, laser cytometry, cells loaded with oleic acid; for activity change, negative = inhibition: at 25.7 µM (top of the series). The gist of the method:
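Cells seeded at 5,000 per well were treated with compounds over a concentration series and loaded with oleic acid (400 uM, as added). Lipid droplet fluorescence (488 nm excitation, 500-530 nm channel) was read by laser-scanning cytometry and normalized to 20 uM Triacsin C.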

In test [12] the target is 3',5'-cyclic-AMP phosphodiesterase 4B (Homo sapiens) (UniProt Q07343). The test is described as follows: qHTS Assay for Inhibitors of PDE-IV (AID 607; active means well fitted activation curve with a large enough effect in the main read-out, with a control signal flat, not every such curve was filed as active; further: % of control where 0% means no effect). The gist of the method: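 Cell-based read-out of cAMP via a modified cyclic nucleotide-gated channel and membrane potential dye (535/590 nm) in HEK293 cells expressing PDE4 endogenously. Compounds tested up to 22.9 uM final; 100 uM RO 20-1724 reference.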
3',5'-cyclic-AMP phosphodiesterase 4B (Homo sapiens), sequence (Q07343 whole entry, looked up): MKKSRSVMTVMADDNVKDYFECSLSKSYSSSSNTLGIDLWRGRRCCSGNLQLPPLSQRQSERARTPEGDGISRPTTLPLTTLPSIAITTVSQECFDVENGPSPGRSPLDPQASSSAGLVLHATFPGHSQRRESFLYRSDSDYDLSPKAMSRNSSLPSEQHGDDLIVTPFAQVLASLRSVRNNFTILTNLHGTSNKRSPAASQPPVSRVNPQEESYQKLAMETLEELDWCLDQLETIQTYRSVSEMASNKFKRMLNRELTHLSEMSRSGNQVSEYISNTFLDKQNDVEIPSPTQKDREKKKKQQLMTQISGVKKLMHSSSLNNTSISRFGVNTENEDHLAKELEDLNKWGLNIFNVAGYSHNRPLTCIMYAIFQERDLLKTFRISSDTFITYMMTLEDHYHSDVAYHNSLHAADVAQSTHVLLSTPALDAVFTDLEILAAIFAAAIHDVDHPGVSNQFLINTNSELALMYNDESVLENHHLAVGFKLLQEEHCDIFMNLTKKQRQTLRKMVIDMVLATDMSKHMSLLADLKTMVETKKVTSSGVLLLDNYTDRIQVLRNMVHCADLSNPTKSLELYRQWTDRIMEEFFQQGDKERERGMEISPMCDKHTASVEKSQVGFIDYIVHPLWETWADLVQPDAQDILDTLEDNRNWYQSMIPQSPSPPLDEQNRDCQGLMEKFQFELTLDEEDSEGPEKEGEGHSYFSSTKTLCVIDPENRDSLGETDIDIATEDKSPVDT

Test [13] concerns the target ATP-dependent 6-phosphofructokinase (Trypanosoma brucei brucei) (UniProt O15648). The test is described as follows: qHTS Assay to Find Inhibitors of T. brucei phosphofructokinase: hit validation (AID 492961; active means well fitted curve in the direction sought with a large enough effect; an effect the other way counts as inactive or inconclusive). The gist of the method:
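Compounds titrated; %activity normalized to 0x and 1x enzyme controls, curve-fitted. Readout: ADP-Glo luminescence after 45 min room-temperature reaction of 1.25 nM PFK, 0.1 mM ATP, 0.5 mM F6P, pH 8.0.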

Test [14] deals with Ubiquitin carboxyl-terminal hydrolase 1 (Homo sapiens) (UniProt O94782). The test is described as follows: Inhibitors of USP1/UAF1: Pilot qHTS (AID 504865; active means well fitted curve in the direction sought with a large enough effect; an effect the other way counts as inactive or inconclusive;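 further: rhodamine fluorescence freed from ubiquitin-rhodamine substrate followed over time; top concentration of the series differs between compounds; on the % scale 0 is the no-effect control and ±100 the full control effect; nearly all actives have a fitted effect of over 35% in size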). The gist of the method: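 USP1/UAF1 complex at 1 nM preincubated 15 min at room temperature with compound, then Ub-Rho substrate added at 150 nM final. Fluorescence (480/540 nm) read kinetically in 50 mM HEPES pH 7.8, 0.5 mM EDTA, 1 mM TCEP, 0.1 mg/ml BSA, 0.01% Tween-20.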
Ubiquitin carboxyl-terminal hydrolase 1 (Homo sapiens), sequence (O94782 whole entry, looked up): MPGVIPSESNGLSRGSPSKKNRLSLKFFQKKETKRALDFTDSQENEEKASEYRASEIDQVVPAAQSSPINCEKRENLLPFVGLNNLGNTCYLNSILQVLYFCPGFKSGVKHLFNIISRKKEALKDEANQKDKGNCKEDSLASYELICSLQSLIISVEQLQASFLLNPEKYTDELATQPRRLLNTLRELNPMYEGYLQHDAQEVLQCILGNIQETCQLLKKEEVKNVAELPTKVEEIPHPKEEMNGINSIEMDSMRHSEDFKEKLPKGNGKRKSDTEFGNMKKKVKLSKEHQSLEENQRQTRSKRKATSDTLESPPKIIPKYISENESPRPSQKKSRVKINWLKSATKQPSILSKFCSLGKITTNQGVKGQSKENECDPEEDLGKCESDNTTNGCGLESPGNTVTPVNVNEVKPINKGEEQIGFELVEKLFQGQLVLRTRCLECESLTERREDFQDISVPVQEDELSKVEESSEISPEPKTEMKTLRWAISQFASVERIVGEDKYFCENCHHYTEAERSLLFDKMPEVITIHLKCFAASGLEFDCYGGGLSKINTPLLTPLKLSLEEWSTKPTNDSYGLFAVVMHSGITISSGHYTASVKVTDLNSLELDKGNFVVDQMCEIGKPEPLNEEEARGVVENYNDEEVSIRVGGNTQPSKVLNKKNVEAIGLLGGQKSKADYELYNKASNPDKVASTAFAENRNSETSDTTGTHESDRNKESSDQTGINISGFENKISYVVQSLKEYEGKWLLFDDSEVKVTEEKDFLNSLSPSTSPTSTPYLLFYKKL

Test [15] addresses Luciferin 4-monooxygenase (Photinus pyralis) (UniProt P08659). The test is described as follows: Biochemical firefly luciferase enzyme assay for NPC (AID 624030; active means well fitted curve in the direction sought with a large enough effect; an effect the other way counts as inactive or inconclusive;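 further: purified P. pyralis luciferase at 10 nM with luciferin and ATP substrate; 0% = DMSO and -100% = full luciferase inhibition by PTC124 control; nearly all actives have a fitted effect of over 70% in size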). The procedure, abridged: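 Purified P. pyralis luciferase at 10 nM in 50 mM Tris Acetate (final), luminescence read within 5 minutes of enzyme addition to compounds. Activity normalised to PTC124 versus DMSO; concentration-response curves classed by r2, magnitude and activity.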

Test [16] is described as follows: qHTS profiling for inhibitors of Plasmodium falciparum proliferation (AID 504749; active means well fitted curve in the direction sought with a large enough effect; an effect the other way counts as inactive or inconclusive;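 further: 0% = DMSO vehicle and full inhibition = artemisinin control; nearly all actives have a fitted effect of over 60% in size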). Conditions: P. falciparum in erythrocytes, SYBR Green DNA, 72 h, at 28.7 µM (top of the series). The procedure, abridged: (§1)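 Readout was DNA-dye fluorescence from lysed cultures, ex 485/em 535 nm. Parasitized red cells had grown 72 h with compound; data scaled between 0.29 uM artemisinin and DMSO wells and corrected using vehicle-only plates.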

The next test concerns AS120. The test is described as above. Conditions: P. falciparum in erythrocytes, SYBR Green DNA, 72 h; series mostly up to 28.7 µM. The gist of the method: as §1
Another test has as its system CP238. The description is as above. Conditions: P. falciparum in erythrocytes, SYBR Green DNA, 72 h; series mostly up to 12.8 µM. The gist of the method:
as §1

The next test deals with CP265. The description is as above. The note with it: P. falciparum in erythrocytes, SYBR Green DNA, 72 h; series mostly up to 12.8 µM. The procedure, abridged: as §1
Another test deals with FAB9. Described as above. The note with it: P. falciparum in erythrocytes, SYBR Green DNA, 72 h; series mostly up to 12.8 µM. The procedure, abridged:
as §1

The mark [17] stands for this setting: measured here: cell count channel max response.
The mark [18] stands for this setting: measured here: lipid channel max response.

Pyruvate kinase (Leishmania mexicana), sequence (Q27686 2-499 E452W): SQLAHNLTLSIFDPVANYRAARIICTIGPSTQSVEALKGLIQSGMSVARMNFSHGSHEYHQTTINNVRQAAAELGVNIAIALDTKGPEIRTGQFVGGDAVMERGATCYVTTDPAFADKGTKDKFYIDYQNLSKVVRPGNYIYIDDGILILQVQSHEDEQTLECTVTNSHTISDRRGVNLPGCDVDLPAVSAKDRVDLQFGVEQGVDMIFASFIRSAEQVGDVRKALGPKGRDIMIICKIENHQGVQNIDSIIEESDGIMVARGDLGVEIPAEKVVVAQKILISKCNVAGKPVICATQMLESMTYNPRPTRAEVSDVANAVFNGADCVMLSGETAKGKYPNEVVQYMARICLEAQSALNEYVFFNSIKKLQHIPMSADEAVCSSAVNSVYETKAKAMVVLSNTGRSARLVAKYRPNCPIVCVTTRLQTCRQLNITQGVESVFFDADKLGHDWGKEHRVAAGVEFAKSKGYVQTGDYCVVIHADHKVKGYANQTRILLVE
Alpha-galactosidase A (Homo sapiens), sequence (P06280 whole entry, looked up): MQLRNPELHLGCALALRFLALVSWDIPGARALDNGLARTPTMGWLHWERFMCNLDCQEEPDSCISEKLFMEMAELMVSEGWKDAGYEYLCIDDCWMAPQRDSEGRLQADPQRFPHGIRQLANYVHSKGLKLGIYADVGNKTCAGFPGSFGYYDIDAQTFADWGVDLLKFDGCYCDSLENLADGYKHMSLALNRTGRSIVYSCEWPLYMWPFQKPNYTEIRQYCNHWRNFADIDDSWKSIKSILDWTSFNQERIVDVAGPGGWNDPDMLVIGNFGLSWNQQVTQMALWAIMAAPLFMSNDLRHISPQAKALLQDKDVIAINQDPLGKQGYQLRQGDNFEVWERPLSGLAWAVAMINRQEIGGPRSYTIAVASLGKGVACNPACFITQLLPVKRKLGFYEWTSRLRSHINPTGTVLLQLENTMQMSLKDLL
ATP-dependent 6-phosphofructokinase (Trypanosoma brucei brucei), sequence (O15648 whole entry, looked up): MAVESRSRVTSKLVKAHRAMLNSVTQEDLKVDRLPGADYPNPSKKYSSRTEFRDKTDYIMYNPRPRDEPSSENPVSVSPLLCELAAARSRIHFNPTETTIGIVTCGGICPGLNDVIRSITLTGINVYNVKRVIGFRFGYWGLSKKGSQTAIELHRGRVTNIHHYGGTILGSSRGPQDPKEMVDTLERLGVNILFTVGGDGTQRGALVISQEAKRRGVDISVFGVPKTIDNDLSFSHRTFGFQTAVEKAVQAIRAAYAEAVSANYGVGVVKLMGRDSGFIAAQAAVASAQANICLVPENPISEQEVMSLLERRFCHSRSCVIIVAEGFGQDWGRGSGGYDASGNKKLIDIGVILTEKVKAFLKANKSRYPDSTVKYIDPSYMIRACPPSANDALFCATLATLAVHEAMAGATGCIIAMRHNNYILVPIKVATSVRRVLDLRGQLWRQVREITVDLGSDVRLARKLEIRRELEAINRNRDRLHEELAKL
Luciferin 4-monooxygenase (Photinus pyralis), sequence (P08659 whole entry, looked up): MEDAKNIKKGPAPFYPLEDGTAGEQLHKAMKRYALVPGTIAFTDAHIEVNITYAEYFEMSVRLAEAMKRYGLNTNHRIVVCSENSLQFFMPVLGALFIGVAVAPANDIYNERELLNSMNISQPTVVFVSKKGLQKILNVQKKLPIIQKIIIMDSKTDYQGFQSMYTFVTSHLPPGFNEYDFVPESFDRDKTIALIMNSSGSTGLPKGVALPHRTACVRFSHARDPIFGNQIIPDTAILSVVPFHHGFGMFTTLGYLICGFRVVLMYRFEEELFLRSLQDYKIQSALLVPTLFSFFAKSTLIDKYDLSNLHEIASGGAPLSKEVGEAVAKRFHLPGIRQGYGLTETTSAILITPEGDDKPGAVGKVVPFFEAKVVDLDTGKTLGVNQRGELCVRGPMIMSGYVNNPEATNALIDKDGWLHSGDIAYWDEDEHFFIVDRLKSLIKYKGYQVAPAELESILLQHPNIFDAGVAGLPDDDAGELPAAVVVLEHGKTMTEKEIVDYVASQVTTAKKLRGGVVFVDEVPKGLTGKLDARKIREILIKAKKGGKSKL

`O=C(O)CNC(=O)[C@@H](CS)Cc1ccccc1`: the activity change, negative = inhibition in [1] (at 17.2 µM (top of the series)) is 1.14% (inactive); in [1] (at 38 µM (top of the series)) it was -1.37% (inactive); in [3] (at 17.2 µM (top of the series)), 3.12% (inactive); in test [3] (at 38 µM (top of the series)), -2.03% (inactive); in test [11], -1.09% (inactive). For the same compound, the Potency result in test [2] and in [7] was “inactive” in each case. Also, the activity, negative = inhibition in test [4] (at 17.2 µM (top of the series)) is 14.5% (inactive); in test [4] (at 38 µM (top of the series)), 26.3% (inactive). Also, the Potency in [5] was > 46 µM (inactive) and > 20.6 µM (inactive); in test [6] it was > 46 µM (inactive) and > 20.6 µM (inactive). Further, the result in test [8], in [9] and in test [10] was inactive. Besides, the max response in test [11] (setting [17]) was -2.84%; in test [11] (setting [18]), -4.92%.
As to `CCCN[C@@H](C)C(=O)Nc1ccccc1C`, the activity change, negative = inhibition was -5.22% (inactive) in [1] (at 17.2 µM (top of the series)); 7.83% (inactive) in test [1] (at 38 µM (top of the series)); -7.99% (inactive) in [3] (at 17.2 µM (top of the series)); 0.91% (inactive) in test [3] (at 38 µM (top of the series)); -0.0308% (inactive) in [11]. Moreover, the Potency result (in test [2]; in test [7]; in test [12]; in test [14]; in the test with AS120; in the test with CP238) was “inactive” in each case. Besides, the Potency result with CP265 and in the test with FAB9 was “inactive” throughout. For the same compound, the Potency in test [5] is > 46 µM (inactive) and > 20.6 µM (inactive); in test [6], > 46 µM (inactive) and > 20.6 µM (inactive). Moreover, the compound was called inactive in test [8], in test [9], in [10], in [13] and in test [15]. In addition, the figures for the max response in test [11] (setting [17]) and in [11] (setting [18]) were 11.7% and 11.2%, respectively. The activity, negative = inhibition in [16] (parasite line A) was 7.59% (inactive); in test [16] (parasite line B) it was 9.71% (inactive).
As to `C[C@@]12CCC(=O)C=C1CC[C@@H]1[C@@H]2[C@H](O)C[C@]2(C)[C@@H]1CC[C@]2(O)C(=O)CO`, the activity change, negative = inhibition in [1] (at 17.2 µM (top of the series)) is 1.82% (inactive); in test [1] (at 38 µM (top of the series)) it was 1.86% (inactive); in test [3] (at 17.2 µM (top of the series)), -9.51% (inactive); in test [3] (at 38 µM (top of the series)), -0.823% (inactive); in test [11], -5.23% (inactive). For the same compound, the Potency entry in test [2], in test [7], in test [12] and in test [14] was “inactive” throughout. The activity, negative = inhibition in test [4] (at 17.2 µM (top of the series)) was -0.993% (inactive); in test [4] (at 38 µM (top of the series)) it was -22.1% (inactive). The max response in test [11] (setting [17]) is -11.2%; in [11] (setting [18]) it was -16.6%.
Regarding `CN1Cc2c(N)cccc2[C@H](c2ccccc2)C1`, the activity change, negative = inhibition in test [1] (at 17.2 µM (top of the series)) was -6.53% (inactive); in [1] (at 38 µM (top of the series)), -7.55% (inactive); in [3] (at 17.2 µM (top of the series)), -6.69% (inactive); in [3] (at 38 µM (top of the series)) it was -5.66% (inactive); in [11] it was 1.09% (inactive). The Potency in test [2] was 31.6 µM (active) and 6.31 µM (active); in test [5], > 46 µM (inactive) and > 20.6 µM (inactive); in [6] it was > 46 µM (inactive) and > 20.6 µM (inactive). For the same compound, the Potency entry in test [7], in test [12] and in [14] was “inactive” throughout. Further, the outcome in test [8], in test [9] and in [10] was inactive. For the same compound, the max response in test [11] (setting [17]) was -0.662%; in [11] (setting [18]) it was 0.613%.
Consider `C[C@@]12CCC(=O)C=C1CC[C@H]1[C@H]3CC[C@](O)(C(=O)CO)[C@]3(C)CC(=O)[C@@H]12`, for which the activity change, negative = inhibition in test [1] (at 17.2 µM (top of the series)) was 11.7% (inactive); in test [1] (at 38 µM (top of the series)), -1.21% (inactive); in [3] (at 17.2 µM (top of the series)), -13.1% (inactive); in [3] (at 38 µM (top of the series)) it was -9.72% (inactive); in test [11], -1.59% (inactive). Besides, the Potency result in [2], in [12] and in test [14] was “inactive” throughout. For the same compound, the figures for the activity, negative = inhibition in test [4] (at 17.2 µM (top of the series)) and in [4] (at 38 µM (top of the series)) were 8.63% (inactive) and -7% (inactive), respectively. Further, the Potency was 431 nM (active) in [5]; > 46 µM (inactive) and > 20.6 µM (inactive) in [6]. The max response is -0.115% in test [11] (setting [17]) and -3.69% in test [11] (setting [18]).
